Out of some 69,000 compounds screened, about 1,000 (1.4%) showed an effect of 50% or more. The entries come from a sample that favours strong results as a whole.
Test system: Leishmania donovani
Test: Leishmania intramacrophage assay
Assay type: functional, organism-based
Set-up: scale not given: in the data most compounds retested in dose-response had high values

Cc1ncc(C)c(N2CCCC(CO)(Cc3cccc(Cl)c3)C2)n1 (stereo unspecified)
Percent Effect (30 µM, 30.03 µM): 20.29%

CCOCC1CN(C(=O)c2cscn2)Cc2cn(C)nc21.O=C(O)C(F)(F)F (stereo unspecified)
Percent Effect (30.3 µM, […]): -0.7565%

CCc1ncnc2c1CCN(CC(=O)N(C)C)CC2.O=C(O)C(F)(F)F
Percent Effect (30.3 µM, […]): 4.143%

Cc1cc(N2CCCC(O)(CN(C)C)CC2)nc(-c2ccccc2)n1 (stereo unspecified)
Percent Effect (30.3 µM, […]): 63.47%

CN(C)CCn1ccnc1C1CCCN(c2ncc(Cl)cc2F)C1 (stereo unspecified)
Percent Effect (30.3 µM, […]): 16%

CCS(=O)(=O)CCNC1CCN(c2nc3ccc(Cl)cc3s2)CC1
Percent Effect (30.3 µM, […]): 66.16%

CCc1nc(N)sc1C(=O)N1CCCC(CCc2ccccc2C)C1 (stereo unspecified)
Percent Effect (30 µM, 30.03 µM): 59.23%

O=C(O)C(F)(F)F.O=C(c1ccnnc1)N1CCN2C[C@H](Oc3cccc(F)c3)C[C@H]2C1
Percent Effect (30 µM, 30.03 µM): 5.462%

O=C(NCC1CC1)Nc1cccc(N2CCN(CC3CC3)CC2)c1
Percent Effect (30 µM, 30.03 µM): -6.352%

Cc1ccc(O)c(CNC2CCc3nc(C(C)C)nn3C2)n1 (stereo unspecified)
Percent Effect (30 µM, 30.03 µM): 0.7212%

CO[C@H]1CCN(Cc2ccoc2)C[C@@H]1Cc1ccccc1.O=C(O)C(F)(F)F
Percent Effect (30.3 µM, […]): 25.61%

COc1c(C)cnc(CSc2nnc(NC3CC3)s2)c1C
Percent Effect (30.3 µM, […]): 13.54%

O=C(NCC(=O)N1CCCC(c2ccccc2)CC1)c1ccoc1 (stereo unspecified)
Percent Effect (30 µM): 24.45%

O=C([C@H]1CCCO1)N1CCc2ncc(CN3CCOCC3)n2CC1
Percent Effect (30.3 µM, […]): 32.4%

Cc1cnn(CC(C)NCc2ccc(OCC(N)=O)cc2)c1 (stereo unspecified)
Percent Effect (30 µM): 8.68%

Cc1c(CN2CC[C@@H](N3CCC(O)CC3)[C@H](O)C2)[nH]c2ccc(F)cc12
Percent Effect (30.3 µM, […]): 26.65%

Cc1c(CN2CC[C@@H](N3CCC(O)CC3)[C@H](O)C2)[nH]c2ccc(Cl)cc12
Percent Effect (30.3 µM, […]): 82.7%

Cc1ccc2[nH]c(CN3CC[C@@H](N4CCN(C)CC4)[C@H](O)C3)c(C)c2c1
Percent Effect (30.3 µM, […]): 23.41%

O=C(c1ccc(S(=O)(=O)NCc2ccon2)cc1)N1CCOCC1
Percent Effect (30.3 µM, […]): 0.2735%

Oc1ccc(-c2c(-c3ccccc3)ncn2C2CCNC2)cc1 (stereo unspecified)
Percent Effect (30.3 µM, […]): -26.99%

Cc1nc[nH]c1-c1c(-c2ccccc2)ncn1C1CCNC1 (stereo unspecified)
Percent Effect (30.3 µM, […]): -1.128%

CCOc1ccc(-c2c(-c3ccccc3)ncn2C2CCNC2)cn1 (stereo unspecified)
Percent Effect (30.3 µM, […]): 76.3%

Cc1nc(CN2CCN(c3ncnc4ccccc34)CC2)no1
Percent Effect (30.3 µM, […]): 19.7%

Cc1nc(C)n(CC2CCCN(c3ncnc4c3CCC4)C2)n1 (stereo unspecified)
Percent Effect (30 µM, 30.03 µM): 28.07%

Cc1nc(C)n(CC2CCCN(c3ncnc4sccc34)C2)n1 (stereo unspecified)
Percent Effect (30 µM, 30.03 µM): -10.34%

Cc1nc(C)n(CC2CCCN(c3ncnc4ccsc34)C2)n1 (stereo unspecified)
Percent Effect (30 µM, 30.03 µM): 35.24%

CCc1nc(CN2CCCN(c3ncnc4ccccc34)CC2)no1
Percent Effect (30 µM, 30.03 µM): 55.68%

CCc1nc(CN2CCCN(c3ncnc4ccsc34)CC2)no1
Percent Effect (30.3 µM, […]): 27.83%

Cc1nc(C)n(CC2CCCN(c3ncnc4ccccc34)C2)n1 (stereo unspecified)
Percent Effect (30 µM): 54.57%

Cc1nc(C)n(CC2CN(c3ncnc4[nH]ccc34)CCO2)n1 (stereo unspecified)
Percent Effect (30 µM, 30.03 µM): -5.028%

Cc1nc(C)n(CC2CCCN(c3ncnc4[nH]ccc34)C2)n1 (stereo unspecified)
Percent Effect (30 µM, 30.03 µM): 52.77%

From ChEMBL document CHEMBL3988442, “University of Dundee, Small-Polar-MMV Screening Library” (2021)
